CR mimetic SO: reduction of superoxide in aged yeast, primary screen, HTS. S. cerevisiae aged cells, superoxide DHE fluorescence; active compounds read low. superoxide response (% of plate mean), % at 10 µM. 330,000 tested, 0.18% active;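 active = superoxide response under a set limit, about three screen SD below normal, cut at about 65% in these data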;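 also: yeast aged for seven days with compound at 30 °C before DHE staining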
SKKanGAS inh: S. pyogenes SKKanGAS growth inhibitors in kanamycin, primary screen, streptokinase expression inhibitor project, SKKanGAS strain, BacTiter-Glo luminescence | 6 h | inhibition, % at 7.5 µM | 300,000 tested, 1.3% active;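 active = mean replicate score, as percent of positive control median, at least 50; inconclusive = mean below 50 but one replicate at or above 50; inactive = mean and every replicate below 50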;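 also: strain carries kanamycin resistance gene driven by streptokinase promoter and grows in 40 µg/ml kanamycin; loss of luminescence reflects streptokinase promoter inhibition or plain growth inhibition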
PolyA inh: polyadenylation inhibitors in yeast reporter cells, primary screen, luminescence, S. cerevisiae; S. cerevisiae SKY197-pL101 polyadenylation reporter, beta-gal luminescence; efflux-impaired pdr1/pdr3 knockout yeast; score 100 = 6 SD above DMSO; activity score, % at 12 µM; 300,000 tested, 0.02% active;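 active = lowest replicate activity score at least 50, where 100 means six control SD above control mean; inconclusive = lowest score under 50 but half or more replicates reach 50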;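 also: yeast exposed to compound for 9 h at 30 °C; higher score means more reporter readthrough which indicates perturbed polyadenylation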
Platelet DG rel: inhibitors of platelet dense granule secretion, primary screen, cell-based, MLPCN, human platelets; AID 1663, 2009; inhibition, %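 (compounds screened at 7.5 µM in platelet-rich plasma)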; 300,000 tested, 0.22% active; human platelet-rich plasma, SFLLRN dense granule ATP release, luminescence;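 active = mean replicate score, as percent of positive control, at or above 50; inconclusive = mean below 50 but at least one replicate at or above 50; inactive = mean and every replicate below 50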
Calb FLC: C. albicans growth inhibition with fluconazole, primary screen, CaCi-2 strain, Alamar Blue fluorescence; growth inhibition, % (test concentration not listed); C. albicans CaCi-2 (fluconazole-resistant clinical isolate) + fluconazole, 48 h; AID 1979, 2009; 300,000 tested, 0.57% active;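 active = growth inhibition above about 58% in most replicates, limit read from the data, passing the limit was not always enough; inconclusive = exactly half the replicates above a set limit; inactive = most replicates below a set limit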;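 also: all wells also contain fluconazole at 8 µg/ml as a sub-toxic cotreatment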
Large screens that a line does not name were inactive. An excerpt weighted towards active compounds, which were near 2% of everything screened.

O=S(=O)(NCCc1cn2ccccc2n1)c1ccc2c(c1)CCCC2	Platelet DG rel 57
Cc1ccc2nc(SCC(=O)Nc3cccnc3Cl)[nH]c2c1	none (no result: SKKanGAS inh, PolyA inh, Platelet DG rel, Calb FLC)
O=C(NCc1ccccn1)Nc1ccccc1F	none
CCCCn1c(SCN2C(=O)c3ccccc3C2=O)nc2cc(S(N)(=O)=O)ccc21	Platelet DG rel 80 (no result: CR mimetic SO)
C/C(=N\NC(=O)c1ccc([N+](=O)[O-])cc1)c1c(O)cc(C)oc1=O	none
CN1CCN(c2ccc(C(F)(F)F)cc2NC(=O)c2ccco2)CC1	none
O=C(O)c1ccc(N=Nc2c(O)[nH]c3cc(Cl)ccc23)cc1	SKKanGAS inh 70
CC1Oc2cc3oc4c(O)c5c(cc4c(=O)c3c(O)c2C1(C)C)C=CC(C)(C)O5 (stereo unspecified)	SKKanGAS inh 70
COc1ccc(S(=O)(=O)N2CCOC2CNC(=O)C(=O)NCc2ccccn2)cc1C (stereo unspecified)	none
Cc1ccc(C(=O)N2CCC(n3nccc3NC(=O)C3CCOC3)CC2)cc1 (stereo unspecified)	none
C=CC1=C(C(=O)O)N2C(=O)C(NC(=O)Cc3ccccc3)C2SC1 (stereo unspecified)	SKKanGAS inh 95
COc1ccc(/C=C/C(=O)OCC(=O)Nc2ccc3[nH]c(=O)[nH]c3c2)cc1OC	none
O=C(N/N=C/c1cc(Br)cc(Br)c1O)c1cccc(N2CCCC2=O)c1	SKKanGAS inh 88, Calb FLC inconclusive
CC(C)N1CC(O)=C(c2nc3ccccc3[nH]2)C1=N	none
O=C(Nc1cccc(Cl)c1)Nc1csc([N+](=O)[O-])c1	SKKanGAS inh 51
Clc1ccccc1OCCCn1ccnc1	none
CCCCN(C(=O)COC(=O)CSc1ccc([N+](=O)[O-])cc1)c1c(N)n(CCC)c(=O)[nH]c1=O	none
COc1ccccc1Oc1cn[nH]c1-c1ccc(OCC(=O)NN)cc1O	SKKanGAS inh 49.5
COc1ccc(-c2n[nH]c(C)c2-c2cnn(-c3ccccc3)c2)c(O)c1	Calb FLC 95
c1ccc(Nc2nc(N3CCCCC3)nc(N3CCCCC3)n2)cc1	SKKanGAS inh 84
COc1cc(/C=N/NC(=O)/C(=C/c2ccccc2)CCO)ccc1O	Platelet DG rel 56
C=CCNC(=S)N/N=C/c1ccc(-c2ccc(OC)cc2)o1	Calb FLC 104
Cc1cccc(NC(=S)NNC(=O)c2ccccc2Br)c1	none
O=C(Nc1cccc(-c2ccc(N3CCOCC3)nn2)c1)c1ccccc1Cl	SKKanGAS inh 50
CCC1(C)Cc2ccccc2-c2c1c(=O)n(Cc1ccccc1)c1nnnn21 (stereo unspecified)	SKKanGAS inh 69
O=C(N/N=C/c1sc(N2CCOCC2)nc1-c1ccccc1)c1ccc(O)cc1	none
O=C(CNS(=O)(=O)c1c(F)cc(F)cc1Br)OCC(=O)N1CCCC1=O	none
COc1cc2c(cc1OC)-c1cc(Nc3ccccc3)nc(=O)n1CC2	Platelet DG rel 131
CCN(CC(=O)Nc1c(F)cccc1F)C(=O)CCC(=O)c1ccc(C)cc1	none
O=C(Cc1csc(NC(=O)Nc2cccc(Cl)c2)n1)NCc1cccnc1	SKKanGAS inh 89
Nc1ncnc2c1ncn2[C@@H]1O[C@H](CNC(=O)[C@@H](N)COCc2ccccc2)[C@@H](O)[C@H]1O	none (no result: SKKanGAS inh, PolyA inh, Platelet DG rel, Calb FLC)
CCOc1ccc(/C=C/C2=CC(C)(C)NC(=S)N2)cc1	Calb FLC 110
CCC(=O)c1cn(/C(=C\C(=O)OC(C)(C)C)CCC(OC)OC)cc1CC	none
N#Cc1cccnc1N1CCN(C(=O)c2cccs2)CC1	none
Nc1ccc(N=Nc2ccccc2)c2ccccc12	SKKanGAS inh 86
CCn1cc(C(=O)O)c(=O)c2cc(F)c(N3CCN(C(=S)NC(=O)c4cc(OC)cc(OC)c4)CC3)cc21	SKKanGAS inh inconclusive, Calb FLC inconclusive
CC(C)Nc1nc(Oc2ccc(Cl)cc2Cl)cc(C(F)(F)F)n1	SKKanGAS inh 79.3
Cc1ccc(Nc2nc3nonc3[nH]c2=O)cc1Cl	SKKanGAS inh 106
CC(C)Nc1nc(Oc2cccc(Cl)c2Cl)cc(C(F)(F)F)n1	SKKanGAS inh inconclusive
O=C(OCn1nnc2ccccc2c1=O)c1cccc(S(=O)(=O)N2CCOCC2)c1	none (no result: SKKanGAS inh, PolyA inh, Platelet DG rel, Calb FLC)
Cc1ccc(C)c(NC(=S)NNC(=O)c2cc3c(s2)CCC(C)C3)c1 (stereo unspecified)	none
CC1Cc2ccccc2N1C(=O)c1cccnc1 (stereo unspecified)	none
Fc1cccc2sc(Nc3nc4cc5c(cc4s3)OCO5)nc12	SKKanGAS inh 53
C/C(=N\N=C(/N)SC1CC(=O)N(c2ccc(Cl)cc2)C1=O)c1cccs1 (stereo unspecified)	none
COc1ccc(-n2c(=O)c3c(C)c(C)sc3n(Cc3ccc(F)cc3)c2=O)c(OC)c1	none
Cc1ccc(N2CC(C(=O)NCCS(=O)(=O)N3CCN(c4ccccc4)CC3)CC2=O)cc1C (stereo unspecified)	none
O=C(/C=C/c1ccccc1)CC(=O)c1ccccc1O	SKKanGAS inh 50
Cc1ccc(NC(=O)NCc2ccccn2)cc1	none
N#Cc1ccc(-c2ccccc2)nc1SCC(=O)c1cc2ccccc2oc1=O	SKKanGAS inh 108.8
Cc1c(C(=O)Nc2nccs2)sc2nc(-c3cccs3)cc(C(F)(F)F)c12	SKKanGAS inh 95
COc1ccc(CN(CC2CCCO2)C(=O)c2cc3sccc3n2C)c(OC)c1 (stereo unspecified)	none
Cc1oc(C(C)(C)C)cc1C(=O)N1CCN(C(c2ccccc2)c2ccccc2)CC1	SKKanGAS inh 63.3
CCOC(=O)N1CCN(C(=O)c2ccc3nc(N4CCCCC4)sc3c2)CC1	none
Cc1ccc(C(=O)NC(=S)N(C)C2CCCCC2)cc1Br	SKKanGAS inh 84.9
O=C(CCl)c1ccc(Cc2ncc(C(F)(F)F)cc2Cl)s1	SKKanGAS inh 55
COc1ccc(-c2nc(NC(C)=O)sc2-c2ccc(OC)cc2)cc1	SKKanGAS inh 66.7
CCc1noc(C)c1C(=O)Nc1nc(-c2ccc(OC)cc2OC)cs1	none
Cc1cccc([N+](=O)[O-])c1NC(=O)COC(=O)c1nc2nccc(C)n2n1	none (no result: SKKanGAS inh, PolyA inh, Platelet DG rel, Calb FLC)
O=C(NCc1ccccc1)c1ccc2c(=O)[nH]c3c(C(=O)NCC4CCCO4)sc(=S)n3c2c1 (stereo unspecified)	none
CC(CCc1ccccc1)NC(=O)CCCCCNc1nc(=S)[nH]c2ccccc12 (stereo unspecified)	none
Cc1ccc2c(CN(C)Cc3ccc(Cl)cc3Cl)cc(=O)oc2c1	SKKanGAS inh 53
CCCCOc1cccc(C(=O)NNC(=S)NC2CCCCC2)c1	Calb FLC 105
Cc1cccc(OCCSc2nc3ccccc3n2CC(=O)O)c1	none
Cc1ccccc1NC(=O)COC(=O)c1cc(S(=O)(=O)N2CCOCC2)ccc1C	none (no result: SKKanGAS inh, PolyA inh, Platelet DG rel, Calb FLC)
